# From ChEMBL document CHEMBL2218924, “A broad activity screen in support of a chemogenomic map for kinase signalling research and drug discovery” (Biochem J, 2013)
# Tests used:
# [1] = target: T1, Ephrin type-A receptor 3 (Homo sapiens) (UniProt P29320); details: at 10 µM
# T1 sequence (whole entry): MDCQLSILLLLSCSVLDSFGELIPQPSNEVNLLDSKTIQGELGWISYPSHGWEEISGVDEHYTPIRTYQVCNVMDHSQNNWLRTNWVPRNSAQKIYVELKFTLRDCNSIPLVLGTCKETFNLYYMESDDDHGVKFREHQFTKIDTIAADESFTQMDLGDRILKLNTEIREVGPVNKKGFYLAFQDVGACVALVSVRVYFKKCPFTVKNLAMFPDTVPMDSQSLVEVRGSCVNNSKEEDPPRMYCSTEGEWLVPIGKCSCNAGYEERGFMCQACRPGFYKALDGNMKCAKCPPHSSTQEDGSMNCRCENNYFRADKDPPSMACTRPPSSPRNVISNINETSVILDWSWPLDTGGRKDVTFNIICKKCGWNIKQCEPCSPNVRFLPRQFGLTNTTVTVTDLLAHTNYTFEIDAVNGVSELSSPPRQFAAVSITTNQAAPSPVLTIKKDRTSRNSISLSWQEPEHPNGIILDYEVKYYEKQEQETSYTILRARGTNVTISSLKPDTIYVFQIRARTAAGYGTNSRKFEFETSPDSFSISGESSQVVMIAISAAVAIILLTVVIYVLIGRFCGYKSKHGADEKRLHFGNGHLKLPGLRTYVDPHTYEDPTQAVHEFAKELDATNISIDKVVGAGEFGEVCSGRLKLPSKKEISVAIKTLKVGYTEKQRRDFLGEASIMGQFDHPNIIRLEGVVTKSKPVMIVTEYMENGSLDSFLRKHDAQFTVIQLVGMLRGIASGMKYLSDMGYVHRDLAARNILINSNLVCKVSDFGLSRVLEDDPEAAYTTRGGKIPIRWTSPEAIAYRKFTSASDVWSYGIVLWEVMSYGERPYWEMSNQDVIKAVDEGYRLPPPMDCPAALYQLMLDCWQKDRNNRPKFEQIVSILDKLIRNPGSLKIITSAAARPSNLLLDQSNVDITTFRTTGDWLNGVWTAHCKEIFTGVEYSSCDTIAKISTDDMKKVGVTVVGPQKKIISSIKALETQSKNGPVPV
# [2] = target: T2, Ephrin type-B receptor 1 (Homo sapiens) (UniProt P54762); details: at 1 µM
# T2 sequence (whole entry): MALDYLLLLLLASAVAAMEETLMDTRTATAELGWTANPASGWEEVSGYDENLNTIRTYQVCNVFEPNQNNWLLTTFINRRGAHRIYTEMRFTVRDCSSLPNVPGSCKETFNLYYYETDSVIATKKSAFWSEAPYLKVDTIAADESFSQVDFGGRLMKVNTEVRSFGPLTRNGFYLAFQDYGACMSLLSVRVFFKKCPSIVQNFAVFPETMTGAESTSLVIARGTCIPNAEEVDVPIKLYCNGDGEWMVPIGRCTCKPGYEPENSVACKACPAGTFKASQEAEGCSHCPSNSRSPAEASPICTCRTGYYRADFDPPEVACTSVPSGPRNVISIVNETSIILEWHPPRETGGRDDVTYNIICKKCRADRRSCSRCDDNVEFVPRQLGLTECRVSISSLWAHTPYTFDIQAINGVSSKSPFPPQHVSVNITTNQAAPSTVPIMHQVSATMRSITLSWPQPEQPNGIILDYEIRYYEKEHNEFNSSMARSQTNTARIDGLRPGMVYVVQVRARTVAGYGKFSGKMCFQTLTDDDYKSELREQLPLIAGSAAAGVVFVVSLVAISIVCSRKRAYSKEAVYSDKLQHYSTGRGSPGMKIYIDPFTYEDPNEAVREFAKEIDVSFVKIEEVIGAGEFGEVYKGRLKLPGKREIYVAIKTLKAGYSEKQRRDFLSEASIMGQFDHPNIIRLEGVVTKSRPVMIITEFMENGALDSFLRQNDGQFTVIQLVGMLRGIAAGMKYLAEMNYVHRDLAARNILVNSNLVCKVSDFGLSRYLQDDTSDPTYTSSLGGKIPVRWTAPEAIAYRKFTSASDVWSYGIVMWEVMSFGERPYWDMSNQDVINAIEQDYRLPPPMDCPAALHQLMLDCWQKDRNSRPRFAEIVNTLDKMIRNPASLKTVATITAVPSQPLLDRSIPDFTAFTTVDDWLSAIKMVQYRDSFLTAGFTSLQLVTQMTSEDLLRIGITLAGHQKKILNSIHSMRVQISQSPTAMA
# [3] = target: T2, Ephrin type-B receptor 1 (Homo sapiens); details: at 10 µM
# [4] = target: T3, Ephrin type-B receptor 2 (Homo sapiens) (UniProt P29323); details: at 1 µM
# T3 sequence (whole entry): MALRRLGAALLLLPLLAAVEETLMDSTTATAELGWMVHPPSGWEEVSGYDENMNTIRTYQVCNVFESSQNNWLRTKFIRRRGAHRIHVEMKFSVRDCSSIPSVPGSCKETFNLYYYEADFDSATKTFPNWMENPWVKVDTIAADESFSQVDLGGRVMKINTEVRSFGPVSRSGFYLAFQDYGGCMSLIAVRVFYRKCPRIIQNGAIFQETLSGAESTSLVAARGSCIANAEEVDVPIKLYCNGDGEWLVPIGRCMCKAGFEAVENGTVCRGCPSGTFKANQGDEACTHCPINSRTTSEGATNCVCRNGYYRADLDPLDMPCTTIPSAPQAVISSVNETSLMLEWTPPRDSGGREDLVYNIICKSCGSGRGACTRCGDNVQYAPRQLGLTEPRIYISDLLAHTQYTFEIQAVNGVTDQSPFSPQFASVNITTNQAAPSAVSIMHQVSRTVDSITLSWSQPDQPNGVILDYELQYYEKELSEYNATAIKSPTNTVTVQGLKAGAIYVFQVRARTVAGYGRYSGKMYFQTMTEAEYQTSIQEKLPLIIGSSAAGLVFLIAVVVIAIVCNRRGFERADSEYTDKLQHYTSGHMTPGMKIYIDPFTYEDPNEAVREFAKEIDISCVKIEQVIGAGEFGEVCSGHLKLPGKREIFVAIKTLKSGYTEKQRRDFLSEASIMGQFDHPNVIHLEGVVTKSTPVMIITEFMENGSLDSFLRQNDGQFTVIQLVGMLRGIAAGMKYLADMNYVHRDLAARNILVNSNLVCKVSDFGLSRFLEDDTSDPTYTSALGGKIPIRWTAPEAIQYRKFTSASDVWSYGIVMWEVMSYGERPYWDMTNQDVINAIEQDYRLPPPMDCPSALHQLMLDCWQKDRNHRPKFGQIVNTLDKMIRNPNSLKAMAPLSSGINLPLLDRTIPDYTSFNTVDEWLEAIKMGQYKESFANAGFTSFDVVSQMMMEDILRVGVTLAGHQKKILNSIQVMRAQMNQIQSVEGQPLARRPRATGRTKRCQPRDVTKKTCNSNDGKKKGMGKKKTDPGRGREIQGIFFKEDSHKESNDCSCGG
# [5] = target: T3, Ephrin type-B receptor 2 (Homo sapiens); details: at 10 µM
# [6] = target: T4, Ephrin type-B receptor 3 (Homo sapiens) (UniProt P54753); details: at 1 µM
# T4 sequence (whole entry): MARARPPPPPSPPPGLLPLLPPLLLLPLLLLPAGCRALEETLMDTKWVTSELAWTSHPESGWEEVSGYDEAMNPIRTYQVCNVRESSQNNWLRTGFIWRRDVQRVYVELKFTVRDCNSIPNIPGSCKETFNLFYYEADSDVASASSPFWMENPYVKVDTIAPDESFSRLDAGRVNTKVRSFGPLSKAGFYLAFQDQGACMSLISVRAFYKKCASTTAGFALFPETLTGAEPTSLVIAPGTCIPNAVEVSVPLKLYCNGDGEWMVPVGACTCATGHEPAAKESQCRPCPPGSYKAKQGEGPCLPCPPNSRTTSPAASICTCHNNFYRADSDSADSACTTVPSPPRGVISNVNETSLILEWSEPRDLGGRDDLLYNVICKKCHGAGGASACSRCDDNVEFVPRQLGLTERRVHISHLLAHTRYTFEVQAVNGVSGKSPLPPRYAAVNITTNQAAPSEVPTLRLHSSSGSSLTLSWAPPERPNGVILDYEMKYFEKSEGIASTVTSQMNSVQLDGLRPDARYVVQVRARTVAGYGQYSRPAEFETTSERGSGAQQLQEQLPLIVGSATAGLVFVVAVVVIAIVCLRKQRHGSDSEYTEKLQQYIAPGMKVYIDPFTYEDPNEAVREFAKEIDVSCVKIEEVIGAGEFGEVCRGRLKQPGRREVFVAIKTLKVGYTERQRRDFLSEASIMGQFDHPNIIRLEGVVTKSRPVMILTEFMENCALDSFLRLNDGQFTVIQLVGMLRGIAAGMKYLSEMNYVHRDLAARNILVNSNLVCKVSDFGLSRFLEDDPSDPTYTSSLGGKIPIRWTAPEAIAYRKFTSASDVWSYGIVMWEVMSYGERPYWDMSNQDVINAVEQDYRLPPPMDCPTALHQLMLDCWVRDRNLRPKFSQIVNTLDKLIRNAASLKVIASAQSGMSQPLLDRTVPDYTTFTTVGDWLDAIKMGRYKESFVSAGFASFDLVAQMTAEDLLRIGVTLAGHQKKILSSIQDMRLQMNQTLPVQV
# [7] = target: T4, Ephrin type-B receptor 3 (Homo sapiens); details: at 10 µM
# [8] = target: T5, Ephrin type-B receptor 4 (Homo sapiens) (UniProt P54760); details: at 1 µM
# T5 sequence (whole entry): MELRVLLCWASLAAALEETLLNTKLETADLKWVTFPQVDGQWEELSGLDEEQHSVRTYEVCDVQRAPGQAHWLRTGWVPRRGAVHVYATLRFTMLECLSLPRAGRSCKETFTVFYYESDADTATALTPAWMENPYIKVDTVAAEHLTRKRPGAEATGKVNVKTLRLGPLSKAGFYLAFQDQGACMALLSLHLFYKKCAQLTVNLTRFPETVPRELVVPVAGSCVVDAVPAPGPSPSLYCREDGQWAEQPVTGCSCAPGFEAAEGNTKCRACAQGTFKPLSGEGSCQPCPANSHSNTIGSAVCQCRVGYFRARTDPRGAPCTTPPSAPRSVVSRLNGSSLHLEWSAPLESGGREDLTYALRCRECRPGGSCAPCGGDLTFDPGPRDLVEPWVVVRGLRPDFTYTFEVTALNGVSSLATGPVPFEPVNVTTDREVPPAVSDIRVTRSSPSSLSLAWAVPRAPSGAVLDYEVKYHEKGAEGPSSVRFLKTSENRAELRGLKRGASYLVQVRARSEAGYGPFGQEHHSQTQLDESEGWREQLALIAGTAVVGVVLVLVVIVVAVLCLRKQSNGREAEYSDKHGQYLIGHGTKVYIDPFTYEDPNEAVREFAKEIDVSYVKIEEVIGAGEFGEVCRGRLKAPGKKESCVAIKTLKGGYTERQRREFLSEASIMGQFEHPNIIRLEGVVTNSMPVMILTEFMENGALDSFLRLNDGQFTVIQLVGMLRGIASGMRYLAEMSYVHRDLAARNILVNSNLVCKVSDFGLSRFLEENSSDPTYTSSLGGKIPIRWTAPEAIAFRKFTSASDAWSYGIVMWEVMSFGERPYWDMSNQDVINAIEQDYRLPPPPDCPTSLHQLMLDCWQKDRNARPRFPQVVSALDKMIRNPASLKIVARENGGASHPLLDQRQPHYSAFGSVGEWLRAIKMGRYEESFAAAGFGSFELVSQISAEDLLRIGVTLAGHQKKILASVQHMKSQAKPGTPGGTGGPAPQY
# [9] = target: T5, Ephrin type-B receptor 4 (Homo sapiens); details: at 10 µM
# [10] = target: Receptor tyrosine-protein kinase erbB-4 (Homo sapiens) (UniProt Q15303); details: at 1 µM
# [11] = target: Receptor tyrosine-protein kinase erbB-4 (Homo sapiens) (UniProt Q15303); details: at 10 µM
# Receptor tyrosine-protein kinase erbB-4 (Homo sapiens), sequence (Q15303 whole entry): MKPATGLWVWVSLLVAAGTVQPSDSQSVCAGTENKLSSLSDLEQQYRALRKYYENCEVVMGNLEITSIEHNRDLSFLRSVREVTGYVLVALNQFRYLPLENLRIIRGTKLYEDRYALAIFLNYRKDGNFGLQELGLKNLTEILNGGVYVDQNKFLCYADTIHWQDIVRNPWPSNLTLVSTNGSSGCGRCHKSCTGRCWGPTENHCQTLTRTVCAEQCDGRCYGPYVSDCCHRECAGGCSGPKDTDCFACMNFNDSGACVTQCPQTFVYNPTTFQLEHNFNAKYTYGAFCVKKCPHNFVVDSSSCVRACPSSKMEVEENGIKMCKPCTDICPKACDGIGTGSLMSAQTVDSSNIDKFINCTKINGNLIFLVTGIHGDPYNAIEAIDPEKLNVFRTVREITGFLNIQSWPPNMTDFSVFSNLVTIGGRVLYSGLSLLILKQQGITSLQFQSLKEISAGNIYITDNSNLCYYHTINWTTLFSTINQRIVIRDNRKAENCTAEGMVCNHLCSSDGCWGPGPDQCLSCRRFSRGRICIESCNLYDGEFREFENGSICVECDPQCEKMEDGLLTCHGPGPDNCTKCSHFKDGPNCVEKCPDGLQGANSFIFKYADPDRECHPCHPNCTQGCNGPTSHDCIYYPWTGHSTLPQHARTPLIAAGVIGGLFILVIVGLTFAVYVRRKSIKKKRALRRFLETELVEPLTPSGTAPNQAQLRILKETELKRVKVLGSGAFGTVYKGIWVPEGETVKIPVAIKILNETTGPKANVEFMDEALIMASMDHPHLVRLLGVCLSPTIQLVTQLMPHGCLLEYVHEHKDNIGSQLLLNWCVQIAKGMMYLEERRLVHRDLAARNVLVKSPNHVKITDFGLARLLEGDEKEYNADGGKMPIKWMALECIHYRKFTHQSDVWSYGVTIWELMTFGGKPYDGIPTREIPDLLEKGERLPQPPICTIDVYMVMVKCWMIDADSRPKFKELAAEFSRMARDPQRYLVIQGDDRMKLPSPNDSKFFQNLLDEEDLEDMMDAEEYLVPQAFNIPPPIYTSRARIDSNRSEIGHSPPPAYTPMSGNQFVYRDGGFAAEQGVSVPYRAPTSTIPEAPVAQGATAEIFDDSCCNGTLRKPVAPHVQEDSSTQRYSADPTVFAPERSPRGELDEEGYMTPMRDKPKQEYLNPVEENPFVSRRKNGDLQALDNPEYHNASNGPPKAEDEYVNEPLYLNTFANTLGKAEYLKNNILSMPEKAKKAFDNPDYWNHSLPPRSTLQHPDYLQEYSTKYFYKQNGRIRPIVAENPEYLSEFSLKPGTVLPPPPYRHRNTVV
structure (smiles),measurement,setting,value
NC(=O)c1ccc(-c2nc(-c3ccc4c(c3)OCCO4)c(-c3ccccn3)[nH]2)cc1,residual activity,[1],94%
same,residual activity,[2],93%
same,residual activity,[3],85%
same,residual activity,[4],96%
same,residual activity,[5],24%
same,residual activity,[6],117% (inactive)
same,residual activity,[7],98%
same,residual activity,[8],85%
same,residual activity,[9],41%
same,residual activity,[10],89%
same,residual activity,[11],59%
